Each structure is given as a SMILES string. The campaign covered roughly 360,000 compounds. About 2,000 (0.56%) were called active. Another 2% or so got no clear call; they are omitted. For the sample, actives were picked, then their nearest neighbours and some compounds at random. Unmarked numbers belong to inactive results. Rule as the data show it: active = activity change below about -65%; inconclusive = mostly about -30% to -63%; inactive = weaker than that.

Results on 90 compounds are retold here after PubChem BioAssay AID651725 (National Center for Advancing Translational Sciences (NCATS), 2012).
% is scaled to controls: 0 for no effect and ±100 for the full control effect.

Chain of Homeobox protein SIX1 (Homo sapiens) + Protein phosphatase EYA2 (Homo sapiens) (O00167 whole entry, looked up): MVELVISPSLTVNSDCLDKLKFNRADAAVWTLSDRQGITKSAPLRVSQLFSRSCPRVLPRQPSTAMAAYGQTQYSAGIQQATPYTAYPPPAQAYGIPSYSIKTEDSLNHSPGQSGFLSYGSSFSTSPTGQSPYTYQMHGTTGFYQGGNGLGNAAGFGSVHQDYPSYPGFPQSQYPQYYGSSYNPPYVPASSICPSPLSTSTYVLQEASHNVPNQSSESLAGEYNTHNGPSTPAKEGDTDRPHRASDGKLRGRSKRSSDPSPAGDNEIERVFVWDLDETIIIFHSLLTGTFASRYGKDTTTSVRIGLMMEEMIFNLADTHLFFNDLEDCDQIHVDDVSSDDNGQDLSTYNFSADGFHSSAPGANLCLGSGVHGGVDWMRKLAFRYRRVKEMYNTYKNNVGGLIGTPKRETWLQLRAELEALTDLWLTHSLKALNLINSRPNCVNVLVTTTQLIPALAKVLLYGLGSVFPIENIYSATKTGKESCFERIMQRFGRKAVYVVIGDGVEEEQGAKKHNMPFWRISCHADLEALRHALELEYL
Chain of Homeobox protein SIX1 (Homo sapiens) + Protein phosphatase EYA2 (Homo sapiens) (Q15475 whole entry, looked up): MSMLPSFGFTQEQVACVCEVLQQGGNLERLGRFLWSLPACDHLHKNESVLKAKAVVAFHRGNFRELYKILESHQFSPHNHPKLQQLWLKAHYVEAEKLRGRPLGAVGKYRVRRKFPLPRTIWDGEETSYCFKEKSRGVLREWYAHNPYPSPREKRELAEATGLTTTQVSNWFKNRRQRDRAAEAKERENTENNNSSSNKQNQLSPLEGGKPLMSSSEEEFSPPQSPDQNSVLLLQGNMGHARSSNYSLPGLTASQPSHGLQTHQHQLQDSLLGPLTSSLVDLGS

The assay concerns the target Homeobox protein SIX1 (Homo sapiens) + Protein phosphatase EYA2 (Homo sapiens) (UniProt Q15475+O00167). The experiment in a line: qHTS Assay for Inhibitors of the Six1/Eya2 Interaction. The following applies: AlphaScreen GST-Six1/His-Eya2 binding, biochemical; stronger effect = lower value. The method in brief: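 Compounds are tested against tagged Six1 and Eya2 proteins bridged by glutathione donor and nickel acceptor beads; after a one-hour incubation at 37 °C without light, AlphaScreen emission is recorded.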
Turning to `CC(=O)N1Cc2cc(C(=O)NCc3cccc(F)c3)nc(-c3cccc(C4=CCCCC4)c3)c2[C@H]1CCO`, the activity change is 0.697%.

Turning to `COc1cc(/C=N/NC(=S)Nc2cccnc2)cc(OC)c1O`, the activity change is 0%.

With `Cc1cccc(C)c1NC(=O)CN1CCN(c2ccc(F)cc2)CC1`, the activity change was -0.798%.

Turning to `O=C(Nc1cccnc1)c1cc2cc(Br)ccc2oc1=O`, the activity change was 17.5%.

Consider `COc1ccc(NC(=O)CSc2ccc(-c3ccco3)nn2)c(OC)c1`, for which the activity change is -14.2%.

`COc1cc(C(=O)Nc2ncccc2C)ccc1OCC(=O)N1CCOCC1`: the activity change was 7.15%.

As for `O=C(CN1CCN(Cc2ccccc2)CC1)NC(c1ccccc1)c1ccccc1`, the activity change is -3.09%.

For the compound `COc1ccc(C(=O)NNC(=O)c2cc(C)[nH]n2)cc1`, the activity change was 1.78%.

Regarding `Cc1nc(N)sc1N=Nc1c(C)n(C)n(-c2ccccc2)c1=O`, the activity change was -66.7% (active).

On to `CC(C)OC(=O)CC(=O)CC(O)c1cccc([N+](=O)[O-])c1` (stereo not given), for which the activity change is -3.63%.

As for `COc1ccc(NC(=O)CCC(=O)Nc2cc(OC)c(NC(=O)c3ccco3)cc2OC)c(OC)c1`, the activity change is -72.1% (active).

As to `CCCCOCCCNC(=O)C[C@@H]1C[C@@]2(C(=O)OCC)CCCC=C2N(CCC2=CCCCC2)C1=O`, the activity change is -13.6%.

For `Cc1cc(C)n2c(Nc3c(C)cccc3C)c(CCc3ccccc3)nc2n1`, the activity change is -0.972%.

As for `Cc1cc([N+](=O)[O-])c(N2CCC[C@@H]2C(=O)O)c([N+](=O)[O-])c1`, the activity change is 7.42%.

Turning to `Clc1ccc(-c2nc3ccccn3c2CN2CCSCC2)cc1`, the activity change is -7.53%.

On to `CCN(CC(=O)NC1CCS(=O)(=O)C1)c1nc(-c2cccnc2)nc2ccccc12` (stereo not given), for which the activity change is 5.63%.

Take `Cc1nnc(N/N=C/c2ccccn2)[nH]c1=O`: the activity change was -72.8% (active).

Take `Oc1ccc(N=Nc2nccs2)c(O)c1`: the activity change is -77.5% (active).

With `O=C(C[C@H]1CC[C@H]2[C@@H](COC[C@H](O)CN2C(=O)c2ccccn2)O1)N1CCN(c2ccccc2)CC1`, the activity change was -7.33%.

As for `COc1ccccc1C(=O)NCC(=O)OCC(=O)NNC(=O)c1ccc(Br)cc1`, the activity change was -6.57%.

For the compound `CCCc1c(-c2ccccc2F)ncn1Cc1ccccc1OC`, the activity change was -11.2%.

Take `CCOc1cccc2c1OC1(CCCCC1)N1N=C(c3cccnc3)CC21` (stereo not given): the activity change is -13.8%.

For `O=C(Oc1cccnc1)c1cc2ccccc2oc1=O`, the activity change is -76% (active).

In the case of `Cc1c(C=O)n(C)n(-c2ccccc2)c1=O`, the activity change was 15.7%.

Regarding `NNC(=O)c1nnn(-c2nonc2N)c1CN1CCCC1`, the activity change was 4.15%.

Consider `COC(=O)[C@]12CCCCC=C1N(Cc1ccc(Cl)cc1Cl)C(=O)[C@H](CC(=O)NCc1cccc3ccccc13)C2`, for which the activity change is -10.1%.

With `O=C(c1ncn2c1c(=O)[nH]c1ccccc12)N1CCc2ccccc2C1`, the activity change is -3.9%.

Take `O=C1c2ccccc2C(=O)c2c1cccc2N1CCN(Cc2ccccc2)CC1`: the activity change was -88.9% (active).

As for `O=C(COC(=O)COc1cc(Cl)c(Cl)cc1Cl)NC1CC1`, the activity change is 3.24%.

For `CC(=O)c1cc(CN2CCC(n3nccc3NC(=O)c3ccccc3Cl)CC2)cs1`, the activity change was -1.64%.

Turning to `CCOC(=O)[C@]12CCCC=C1N(CCC1=CCCCC1)C(=O)[C@H](CC(=O)NCCCCc1ccccc1)C2`, the activity change was -0.886%.

Regarding `CC(C)CN1C(=O)CN(S(C)(=O)=O)CC1(C)C(=O)NCc1ccccc1` (stereo not given), the activity change was 5.67%.

As to `O=C(NCCc1ccccc1)/C(=C\c1ccc([N+](=O)[O-])cc1)NC(=O)c1ccccc1`, the activity change is 2.96%.

As for `COC(=O)[C@]12CCCCC=C1N(Cc1ccc3c(c1)OCO3)C(=O)[C@H](CC(=O)N1CCOCC1)C2`, the activity change was 7.68%.

For the compound `CC(=O)N1Cc2cc(C(=O)NCc3cccc(F)c3)nc(-c3cccc(C4=CCCC4)c3)c2[C@H]1CCO`, the activity change was -15.8%.

Consider `Brc1ccccc1/C=N/Nc1nc2ccccc2o1`, for which the activity change is -4.05%.

In the case of `COc1ccc(/C=N/NC(=O)C2CC2)c(OC)c1OC`, the activity change is 3.31%.

Turning to `C/C(=N\Nc1ccc(Cl)nn1)c1ccccc1O`, the activity change was -71.4% (active).

As for `CCOc1cc(N2CCOCC2)c(OCC)cc1NC(=O)c1ccc(C)s1`, the activity change was -7.09%.

As to `CCOC(=O)N1CCN(C(=O)C2CCN(c3ncnc4c3sc3cccc(F)c34)CC2)CC1`, the activity change is -5.48%.

`CC1(C(=O)NCc2ccccc2)CSCC(=O)N1CCCn1ccnc1` (stereo not given): the activity change is -4.73%.

As for `CCOC(CNC(=O)C1CCN(S(=O)(=O)c2ccc3nc4c(c(C(=O)O)c3c2)CC(C)CC4)CC1)OCC` (stereo not given), the activity change is -16.3%.

In the case of `COc1ccc(/C=N/N(C)C2=NS(=O)(=O)c3ccccc32)cc1OC`, the activity change was -67.9% (active).

As for `O=C(COc1ccccc1)Nc1nonc1NC(=O)COc1ccccc1`, the activity change was -6.13%.

As to `CCOc1ccc(CN2CCN(Cc3ccon3)CC2CCO)cc1` (stereo not given), the activity change was 5.89%.

With `COCCNC(=O)CSc1nc(N)c(NC(=O)c2ccco2)c(=O)[nH]1`, the activity change is 2.42%.

`Oc1c(C(c2ccccn2)N2CCOCC2)ccc2cccnc12` (stereo not given): the activity change is -91.8% (active).

For `O=C(COc1cc(Cl)c(Cl)cc1Cl)NCCc1ccccn1`, the activity change was -7.95%.

As for `O=C(N[C@H]1CC[C@H](CC(=O)N2CCCCC2)O[C@@H]1CO)c1cccc(F)c1`, the activity change was -8.77%.

For `COCCNC(=O)CCCn1c(=O)c2ccccc2n(Cc2cccc([N+](=O)[O-])c2)c1=O`, the activity change is 4.87%.

Consider `O=C1CN(C(=O)c2ccccc2F)C(c2ccc(F)cc2)c2cc(F)ccc2N1` (stereo not given), for which the activity change was 10.1%.

Consider `CCCCCCCCN1C(=O)[C@H](CC(=O)NCc2cccc3ccccc23)C[C@@]2(C(=O)OC)CCCCC=C12`, for which the activity change is 0.0747%.

In the case of `COc1ccc(CC(=O)Nc2ccccc2NC(=O)c2ccco2)cc1OC`, the activity change was -2.61%.

For the compound `COc1ccc(N(CCC#N)S(=O)(=O)c2ccc(Cl)cc2)cc1`, the activity change was 3.78%.

Regarding `CCN(CC)CCNCC(=O)Nc1ccc(Oc2ccccc2)cc1`, the activity change is -5.73%.

Turning to `Cc1ccc(-c2cnc(C(O)c3cccc(C)c3C)[nH]2)cc1` (stereo not given), the activity change is -9.73%.

Consider `O=C(COc1ccccc1F)Nc1nc(-c2ccccn2)cs1`, for which the activity change is -84.1% (active).

Turning to `COc1ccc(OC)c(/C=N/NC(=O)c2ccc[n+](CC(=O)c3ccccc3)c2)c1`, the activity change is -5.56%.

In the case of `Cn1c(N)c(C(=O)COC(=O)c2ccc3ccccc3c2)c(=O)n(C)c1=O`, the activity change was -0.607%.

In the case of `O=C(CSc1nnc(-c2ccncc2)o1)Nc1cccc(Cl)c1`, the activity change was -1.81%.

Regarding `COc1ccc2c(c1)CCCO[C@]21O[C@H](CCO)C[C@H](O)[C@H]1O`, the activity change was 6.3%.

With `CC(C)C[C@H]1CNC(=O)C(=O)N1C[C@@H]1CCCN1C[C@H](Cc1ccccc1)N1C[C@H](CC(C)C)N(CC2CCCCCC2)C(=O)C1=O`, the activity change is -1.64%.

As for `Cc1cc(OC(=O)c2ccc(Cl)cc2)cc(=O)n1C`, the activity change was -92.4% (active).

Consider `C/C(=N/Nc1ccc(Cl)cc1)c1cnnc(-c2ccccc2)n1`, for which the activity change was 9.69%.

Consider `Cc1ccc(-n2ncc3c(Nc4cccc(C(=O)O)c4)ncnc32)cc1`, for which the activity change is -66.4% (active).

On to `Cc1ccc(-c2nc3c(Cl)cc(C(F)(F)F)cn3c2Cc2cccc(Cl)c2)cc1`, for which the activity change was 1.53%.

On to `COc1ccc(-n2c(O)c(C=NCC(c3ccco3)N3CCCC3)c3ccccc3c2=O)cc1OC` (stereo not given), for which the activity change was -13%.

Take `CNc1ccc(NC(C)=O)cc1[N+](=O)[O-]`: the activity change is -0.656%.

Regarding `CC(C)(C)C(=O)c1c(N)[nH]c(C(=O)c2ccccc2)c1-c1ccc(F)cc1`, the activity change was -8.67%.

Take `CCN(CC(=O)Nc1ccc(NC(C)=O)cc1)C(=O)C1CC(=O)N(c2ccc3c(c2)OCCO3)C1` (stereo not given): the activity change was -0.253%.

Turning to `CC(C)(C)OC(=O)NCCCCCNC(=O)c1[nH]cnc1C(=O)Nc1nccs1`, the activity change was -76.4% (active).

With `COC(=O)[C@@]12C[C@@H](CC(=O)NCCCCc3ccccc3)C(=O)N(Cc3ccccc3)C1=CCC(C)(C)C2`, the activity change is -3.62%.

Turning to `Cc1cc(=O)oc2cc(OCC(=O)N3CCN(c4ccc(F)cc4)CC3)c(Cl)cc12`, the activity change is 3.08%.

On to `O=C(CSc1nc2ccccc2o1)N/N=C/c1ccccc1C(=O)O`, for which the activity change was -67.9% (active).

On to `Nc1ccc2nc3c(=O)[nH]c(=S)[nH]c3nc2c1`, for which the activity change is -79.3% (active).

As for `CCOC(=O)[C@]12CCC=C1N(Cc1ccco1)C(=O)[C@H](CC(=O)N1CCSCC1)C2`, the activity change is 13%.

On to `COc1cccc(/C=N/Nc2ncc(C(F)(F)F)cc2Cl)c1O`, for which the activity change is -91.7% (active).

Regarding `Cc1ccc(-c2ccc(C3=CC(=O)CC(C)(C)C3=O)cc2)cc1`, the activity change was -1.02%.

Take `CCc1ccc(-c2cc(C)no2)cc1S(=O)(=O)NCCc1ccc(S(N)(=O)=O)cc1`: the activity change was -4.17%.

As to `CC(=O)C[C@@H]1OC[C@H](C)N1S(=O)(=O)c1ccc(C)cc1`, the activity change was -0.665%.

With `CCC(c1nc2ccccc2[nH]1)n1c(=O)c(-c2cccs2)nc2ccccc21` (stereo not given), the activity change was 9.68%.

Regarding `CCOC(=O)[C@]12CCCC=C1N(CCC1=CCCCC1)C(=O)[C@H](CC(=O)N1CCN(C(=O)c3ccco3)CC1)C2`, the activity change was -5.37%.

Consider `Cc1[nH]c2ccccc2c1C(=O)c1cc([C@H](NC(=O)OC(C)(C)C)C(C)C)sc1N`, for which the activity change is -28%.

As to `Cc1cc(C)c(S(=O)(=O)NN=C2c3ccccc3[C@H]3Cc4csc[n+]4[C@@H]23)c(C)c1`, the activity change was -12.5%.

In the case of `COC(=O)C[C@@H]1C=C[C@@H](NC(=O)c2cccnc2)[C@@H](CO)O1`, the activity change was 13.6%.

Take `CCOC(=O)N1CCN(C(c2ccnc3ccccc23)c2nnnn2-c2c(C)cccc2C)CC1` (stereo not given): the activity change was 18.3%.

Turning to `Cc1ccc(CNC(=O)C2CCN(S(=O)(=O)c3ccc4nc5c(c(C(=O)O)c4c3)CC(C)CC5)CC2)cc1` (stereo not given), the activity change was -65.1% (active).

Consider `CN(C)N=Nc1ccc2nc[nH]c2c1`, for which the activity change was -72.7% (active).

With `Cc1ccc(S(=O)(=O)N[C@H](CO)C(C)C)cc1`, the activity change is 4.31%.

With `Cc1ccc(-n2c(SCC(=O)NCCC3=CCCCC3)nc3n[nH]c(C)c3c2=N)cc1Cl`, the activity change was -17.6%.
